# Screens as filed in PubChem.
# ALDH1A1 block = ALDH1A1 (human) enzyme inhibition; P00352; Purified ALDH1A1, NADH fluorescence, propionaldehyde substrate; Potency, µM (series often up to 75.3 µM), for the others: at the top dose activity, negative = inhibition, actives largely listed as inhibitors; hit rate 7.3% among 220,000; AID 1030; active = well fitted inhibition curve with a large enough effect, not every such curve was filed as active; inconclusive = small, poorly fitted or top-dose-only effect, or another doubt; inactive = no such curve, though single readings can be large or run the other way;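 also: plate controls were no enzyme wells and a reference inhibitor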
# HPGD inh = HPGD (human) dehydrogenase inhibition | purified HPGD, NADH fluorescence kinetic, PGE2 substrate | hit rate 4.3% among 150,000 | Potency, µM, without a hit: at the top dose activity change, negative = inhibition, usual class: inhibitors; active = well fitted inhibition curve with a large enough effect, not every such curve was filed as active; inconclusive = small, poorly fitted or top-dose-only effect, or another doubt; inactive = no such curve, though single readings can be large or run the other way
# Target sequence (P15428 whole entry, looked up): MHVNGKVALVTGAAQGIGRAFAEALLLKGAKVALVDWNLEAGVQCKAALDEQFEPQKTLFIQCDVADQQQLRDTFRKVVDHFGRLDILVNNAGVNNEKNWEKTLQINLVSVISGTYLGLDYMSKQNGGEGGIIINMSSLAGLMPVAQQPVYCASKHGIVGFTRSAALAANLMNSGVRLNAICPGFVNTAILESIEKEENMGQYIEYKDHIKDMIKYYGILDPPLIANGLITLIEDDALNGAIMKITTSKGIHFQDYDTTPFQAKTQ
#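 NADH formation kinetics: reaction with 30 uM PGE2 and 1 mM NAD+ (final), 20 nM enzyme, Tris-HCl pH 8 with Tween 20, after 15 min compound preincubation at room temperature. Fluorescence change, last versus first of five reads.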
# Tau FP inhib = blocks human tau fibril formation measured by polarization; P10636; hit rate 0.39% among 280,000; K18 P301L tau heparin fibrillization, Alexa594 FP, 6 h; AID 1468; Potency, µM (titrated, usually from 57.7 µM), inactives show top-dose activity, negative = inhibition, actives largely listed as inhibitors; also: nearly all actives have a fitted effect of over 55% in size
#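 Steps: dispense K18 P301L tau (15 uM plus 0.24 uM Alexa 594 tracer, final) in pH 7 sodium acetate; add compound; add heparin (20 uM final); incubate 6 hr, 37 C; add ThT (30 uM final); after 1 hr ambient, read FP.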
# Tau fluor counter = counter-screen for tau fibril formation inhibitors | tau K18 P301L Alexa594 fluorescence, heparin fibrillization | Potency, µM (top dose mostly 57.7 µM), for the others: at the highest dose activity change, negative = decrease | hit rate 0.93% among 280,000 | AID 1463; also: nearly all actives have a fitted effect of over 55% in size
#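 Human tau K18 P301L (15 uM unlabeled, 0.24 uM Alexa 594-labeled) in 100 mM sodium acetate pH 7 with 20 uM heparin, 6 hr at 37 C. ThT 30 uM added, 1 hr ambient; Alexa 594 FP and total fluorescence read at 555/632 nm.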
# NPSR antag = antagonists of human neuropeptide S receptor cAMP signaling; CHO-NPSR cells, cAMP TR-FRET, antagonist mode; hit rate 1% among 220,000; Potency, µM (highest dose often 38.3 µM), inactives show at the highest dose activity change, negative = inhibition, hits mostly inhibitors; Q6W5P4; also: nearly all actives have a fitted effect of over 50% in size
# Target sequence (Q6W5P4 whole entry, looked up): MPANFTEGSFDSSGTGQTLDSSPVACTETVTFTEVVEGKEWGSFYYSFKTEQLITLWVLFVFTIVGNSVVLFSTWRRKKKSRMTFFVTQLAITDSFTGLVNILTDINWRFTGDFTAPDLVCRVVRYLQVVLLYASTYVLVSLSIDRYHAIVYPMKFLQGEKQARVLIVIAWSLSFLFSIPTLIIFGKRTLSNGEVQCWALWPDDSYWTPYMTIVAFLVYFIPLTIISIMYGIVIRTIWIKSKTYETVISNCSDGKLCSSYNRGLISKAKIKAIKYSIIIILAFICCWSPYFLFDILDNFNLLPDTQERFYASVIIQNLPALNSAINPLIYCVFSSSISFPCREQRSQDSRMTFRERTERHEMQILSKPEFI
# Tau ThT inhib = blocks human tau fibril formation measured by thioflavin T | P10636 | recombinant tau K18 P301L, heparin-induced fibrillization, ThT fluorescence | Potency, µM (highest dose often 57.4 µM), inactives show at the top dose activity, negative = inhibition, most hits filed as inhibitors | hit rate 2.1% among 270,000 | AID 1460; also: nearly all actives have a fitted effect of over 55% in size
#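 Fibril formation assay: tau K18 P301L at 15 uM with trace Alexa 594 label, heparin inducer 20 uM, pH 7 sodium acetate buffer, 37 C for 6 hr; endpoint ThT signal.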
# Active calls of the source: *; ? = inconclusive; . = no result shown; ! = not active in a repeat; [ ] = remark or other dose. Rows were chosen to be rich in hits. Some 9.5% of all compounds tested hit in one or more screens of this group. Unless noted, calls follow the shape of the dose curve; as a rule, active = well fitted curve in the direction sought with a large enough effect; inconclusive = small, poorly fitted or top-dose-only effect, or another doubt; inactive = no such curve, though single readings can be large; an effect the other way counts as inactive or inconclusive. Unless noted, % is scaled to controls: 0 for no effect and ±100 for the full control effect; potency is read from the fitted curve at half-maximal effect.
SMILES,ALDH1A1 block,HPGD inh,Tau FP inhib,Tau fluor counter,NPSR antag,Tau ThT inhib
O=[N+]([O-])c1ccc(-c2csc(N/N=C/c3cccnc3)n2)cc1,-7%,.,4%,?,3%,2.2µM*
O=C(NCc1cccs1)c1ccccc1[N+](=O)[O-],8%,13µM*,2%,18%,11%,9%
COc1ccc(/C=N/OCC(=O)N=Nc2c(O)[nH]c3ccc(Br)cc23)cc1,-6%,.,?,?,-9%,5µM*
Cc1ccc(S(=O)(=O)N(C(=O)c2ccncc2)c2ccc(OC(=O)c3ccncc3)c3ccccc23)cc1,4µM*,20µM*,?,?,-20%,25µM*
CCn1c2ccccc2c2cc(NC(=O)CSc3nnc(C4CC4)n3Cc3ccco3)ccc21,18µM*,?,16%,?,1%[46.1 µM],?
O=S(=O)(c1ccccc1)N1CCC2(CCCN(c3ccncc3)C2)CC1,-1%,-1%,.,.,.,.
Cc1ccc(NC(=O)C(=O)c2cc(C)n(-c3ccc(F)cc3)c2C)cc1C,.,.,7%,4%,.,9%
O=C(c1cc(=O)c2ccccc2o1)N1CCCc2ccccc21,?,-16%,-2%,-11%,1%[46.1 µM],-9%
CN(C)CCNc1nc2c(c(=O)[nH]c(=O)n2C)n1CC(O)COc1ccc(Cl)cc1Cl (stereo unspecified),?,22µM*,-12%,-15%,-1%[46.1 µM],-18%
Cc1ccc(NCCC(=O)c2cccs2)cc1C,1.6µM*,.,?,-16%,-18%,-19%
Cc1noc(NS(=O)(=O)c2ccc(NC(=O)CSc3nc4c(cc3C#N)CCC4)cc2)c1C,?,32µM*,-3%,-11%,0%,?
COc1cccc(CS(=O)(=O)c2nnnn2C2CCCCC2)c1,1%,-2%,6%,-2%,.,2%
Cc1ccc(-c2noc(-c3nnn(CC(=O)Nc4cc(Cl)ccc4C)c3N)n2)cc1,.,.,-3%,-9%,.,4%
CCOc1ccc(NC(=S)NNC(=O)c2ccc(Br)cc2)cc1,?,.,0%,?,0%,?
NC(C(=O)O)(c1ccc(P(=O)(O)O)cc1)C1CC1 (stereo unspecified),7%,.,3%,-3%,.,0%
CCCn1c(=O)c(C(=O)NNS(=O)(=O)c2ccc(Cl)cc2)c(O)c2ccccc21,32µM*,-20%,7%,-20%,-4%,-17%
Cc1ccc(O)c(C(=O)c2cnn(-c3ccccc3)c2)c1,-5%,3.5µM*,-7%,?,-22%[46.1 µM],?
O=C(c1ccc(Cl)cc1Cl)c1ncc(C(F)(F)F)cc1Cl,10%,-19%,-4%,-8%,-13%[46.1 µM],-3%
COc1ccc(CSc2nnc(C)n2N)cc1[N+](=O)[O-],13µM*,.,-2%,2%,5%,-8%
Cc1ccc(NC(=S)N2CCC(c3ccc(C)cc3)C2)cc1 (stereo unspecified),28µM*,.,-6%,-21%,3%,-14%
CCCCC(=O)Nc1ccc(NC(=S)NC(=O)c2cccs2)cc1OC,20µM*,-11%,-11%,-27%,-32%,?
Cn1cnnc1SCC(=O)Nc1sc2c(c1C#N)CCCCC2,7.1µM*,-13%,4%,-6%,-9%[46.1 µM],-11%
C=CCc1cccc(CNc2ccc(Br)cc2)c1O,6%,.,12%,?,54%,?
O=C1c2ccccc2C(=O)N1CCCCN(C(=O)c1cc([N+](=O)[O-])cc([N+](=O)[O-])c1)c1ccc(Cl)cc1,1.4µM*,-7%,4%,-9%,13%,4%
[O-]/[N+](=C\c1cccc(Br)c1)c1ccccc1,0.32µM*,.,-14%,-7%,7%,?
SMILES,ALDH1A1 block,HPGD inh,Tau FP inhib,Tau fluor counter,NPSR antag,Tau ThT inhib
COc1ccc(Cl)cc1NC(=O)Cn1nnc2sc(-c3ccccc3)cc2c1=O,.,.,9%,?,.,?
CN(C(=O)CCl)C1CCCc2ccccc21 (stereo unspecified),0.4µM*,.,0%,2%,-31%,-5%
CCCc1cc(=O)[nH]c2nnc(SCCC(C)C)n12,.,.,-2%,-1%,.,-3%
O=C(CCCCl)NC1=NN(c2ccccc2)C(=O)C1,8.9µM*,-5%,-12%,-25%,11%,?
CCOc1ccc(NC(=S)/C(=C(\[O-])c2ccc(C)c([N+](=O)[O-])c2)[n+]2ccccc2)cc1,11µM*,?,10%,-25%,-22%[46.1 µM],25µM*
O=C(CCNS(=O)(=O)c1ccc2c(c1)CCC(=O)N2)NCc1ccc2c(c1)OCO2,9%,-6%,-4%,-2%,1%[46.1 µM],-1%
CC(=O)c1cccc(NC(=O)c2ccoc2C)c1,-2%,.,-4%,0%,11%,-4%
CC(C)(C)SCCNC(=O)Nc1ccccc1,-6%,-14%,3%,-2%,10%,-1%
COC(=O)c1ccc(Cn2nc(C)c(Cl)c2C)o1,28µM*,-16%,-2%,2%,9%[46.1 µM],-2%
CC(C)(C)C1CCC(=NNc2nc3ccccc3[nH]2)CC1 (stereo unspecified),?,.,-17%,?,9%,?
O=C(N/C(=C\c1cccc([N+](=O)[O-])c1)C(=O)N1CCCCC1)c1cccs1,20µM*,-5%,4%,-10%,?,-11%
CNCCNS(=O)(=O)c1cccc2cnccc12,-3%,-9%,7%,3%,4%[46.1 µM],-1%
CC(=O)Nc1cccc(C(=O)N/N=C/c2cccnc2)c1,6%,.,-7%,2%,-1%,-5%
O=C(Nc1cccc(Cl)c1)Nc1nnc(CSCCOc2ccc(Cl)cc2)s1,0%,-2%,7.9µM*,?,-45%,-2%
COc1c(Cl)cc(Br)c(OC)c1C(=O)NC(=O)Nc1nc(C)cc(C)n1,4%,.,-5%,-8%,28%,-8%
CSc1ccccc1NS(=O)(=O)c1ccccc1,8.9µM*,-8%,-8%,-1%,2%[46.1 µM],5%
CCOC(=O)c1c(NC(=S)Nc2ccccc2)sc(C)c1C,25µM*,22µM*,-3%,-19%,-42%,-13%
CCOc1ccc(C(=O)NC(=S)Nc2ccc(N3CCCCC3)cc2)cc1[N+](=O)[O-],11µM*,32µM*,17%,?,10%,3.5µM*
COc1ccc(Oc2ncc3nc(C)c(=O)n(CCC#N)c3n2)cc1,?,-21%,.,.,.,.
Cc1cc(S(=O)(=O)N2CCCC2)c(C)s1,7.9µM*,.,-4%,-10%,-2%[46.1 µM],-5%
CCc1c(-c2ccccc2)nc2ccccc2c1C(=O)NCc1ccc(C)cc1,.,.,9%,-2%,.,-17%
O=C(c1ccc2nc(-c3ccco3)c(-c3ccco3)nc2c1)N1CCN(c2ccccc2)CC1,8.9µM*,?,-2%,?,?,?
